HepG2 tox: counter-screen for TGF-b inhibitors: cytotoxicity in HepG2 cells; HepG2 CAGA-GFP viability, ATP luminescence, 18 h; Potency, µM (titrated, usually from 46.1 µM), actives largely listed as cytotoxic; actives 0.76% (n = 410,000)
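CellTiter-Glo luminescence gave cytotoxicity after 18 hours at 37 degrees C. The cells were HepG2 CAGA-GFP in 1% FBS DMEM, stimulated with 500 pg/mL TGF-beta after compound addition. %Activity was normalised to no-cell wells (complete cell-killing) and DMSO (no toxicity), and curves were fitted and classified.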
TDP1 cell noCPT: qHTS for Inhibitors of human tyrosyl-DNA phosphodiesterase 1 (TDP1): qHTS in cells in absence of CPT | AID 686978, 2013 | actives 15% (n = 420,000) | DT40 Tdp1-/- hTDP1 cells, no CPT, ATP luminescence, 48 h | Potency, µM (highest dose often 46.2 µM), actives largely listed as inhibitors; note: nearly all actives have a fitted effect of over 55% in size
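DT40 Tdp1-/-;hTDP1 cells, no CPT (DMSO vehicle only), 400 cells/well; compounds pin-transferred; ≥48 hr, 37 °C; CellTiter-Glo 30 min RT dark, luminescence read.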
HT1080NT lethal: kills 2HG-producing HT-1080-NT fibrosarcoma cells. HT-1080-NT fibrosarcoma viability, CellTiter-Glo ATP luminescence, 48 h. Potency, µM (titrated, usually from 46.1 µM), most hits filed as cytotoxic. actives 1.6% (n = 360,000);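 note: NT is the 2HG producing partner of a matched IDH1 knockdown line; nearly all actives have a fitted effect of over 55% in size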
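Toxicity toward the 2HG-producing NT line was scored as %Activity, normalised to DMSO and no-cell wells, from CellTiter-Glo luminescence after 48 hours' treatment.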
HT1080 IDH1KD tx: toxicity to HT-1080 IDH1 knockdown cells (counter line); Potency, µM (series often up to 46.1 µM), hits mostly cytotoxic; HT-1080 IDH1 knockdown viability, ATP luminescence, 48 h; actives 2% (n = 360,000); AID 686971
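In this qHTS, HT-1080 cells depleted of IDH1 are exposed for 48 h at 37 °C to compound titrations. Toxicity is scored from CellTiter-Glo luminescence, with DMSO as full viability and medium alone as none.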
TGFb inhibitor: TGF-b pathway inhibition | HepG2 CAGA-GFP TGF-b/SMAD3 reporter, GFP fluorescence, 18 h; TGF-beta stimulated, 500 pg/mL final | Potency, µM (doses to about 46.1 µM), most hits filed as inhibitors | actives 1.2% (n = 410,000) | AID 588855; note: nearly all actives have a fitted effect of over 65% in size
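Read-out: total well GFP (ex488/em500-530) summed from mean per-cell fluorescence. Cells: HEPG2 CAGA-GFP, 1% FBS DMEM, 18 h at 37 degrees C with 500 pg/mL final TGF-beta. Unstimulated wells served as the full-inhibition control; stimulated DMSO wells = 0%.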
DT40 TDP1 CPT: DT40-hTDP1 cell growth loss with CPT. Potency, µM (highest dose often 46.2 µM), usual class: inhibitors. actives 12% (n = 420,000). chicken DT40 Tdp1-/-;hTDP1 cells + 20 nM CPT, ATP luminescence, 48 h; note: nearly all actives have a fitted effect of over 55% in size
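Cell growth measured by CellTiter-Glo luminescence after a minimum 48 h, 37 C compound exposure with 20 nM CPT in Tdp1-knockout DT40 cells stably expressing hTDP1, seeded 400/well; qHTS titration format.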
Numbers stand for hits; - = inactive; ? = inconclusive; . = no result shown. In the library only some 17% were active in any assay of this set; here they are far more common. Calls come from the whole dose curve; as a rule, active = well fitted curve in the direction sought with a large enough effect; inconclusive = small, poorly fitted or top-dose-only effect, or another doubt; inactive = no such curve, though single readings can be large; an effect the other way counts as inactive or inconclusive.

SMILES	HepG2 tox	TDP1 cell noCPT	HT1080NT lethal	HT1080 IDH1KD tx	TGFb inhibitor	DT40 TDP1 CPT
Cc1ccc(-n2c(SCc3ccccc3C)nc3[nH]ncc3c2=O)cc1C	-	?	.	.	?	?
COCCn1c(SCC(=O)Nc2cccc(S(N)(=O)=O)c2)nc2cc(Cl)ccc2c1=O	-	18.4µM	-	-	-	14.6µM
O=C(Oc1cccccc1=O)c1ccccc1	-	21µM	-	-	-	18µM
COc1ccc2c(CNCc3cccs3)c(C(=O)O)n(Cc3ccccc3C)c2c1	-	2.9µM	.	.	-	?
C[C@@H](NC(=O)[C@@H]1Cc2ccccc2CN1C(=O)OC(C)(C)C)C(=O)NC1CCCCC1	-	-	-	-	-	-
CC(/C=N/NC(=O)c1nnn(-c2nonc2N)c1C(C)C)=C\c1ccccc1	-	?	-	-	16µM	?
C=CCNC(=S)N/N=C(\C)c1cccc(NC(C)=O)c1	-	-	-	-	-	-
COc1ccc(CCNC(=O)Cc2c(C)c3cc4c(C)coc4c(C)c3oc2=O)cc1	-	?	.	.	-	-
O=S(=O)(c1ccccc1)N1CCC(c2ccncc2)CC1	-	20.6µM	.	.	?	-
O=[N+]([O-])c1ccc(N=Cc2ccc(Br)c([N+](=O)[O-])c2)cc1	-	5.17µM	?	-	-	5.17µM
CC(=O)Nc1ccc(-c2csc(N/N=C(/C)c3ccccc3)n2)cc1	-	9.2µM	-	-	-	21µM
CCc1ccccc1NC(=O)Nc1cc(C(=O)NCc2ccc(C)cc2)ccc1N1CCCC1	-	?	.	.	-	?
C[C@@H]1COC(=O)[C@@H](CC(=O)OC(C)(C)C)C/C=C\C[C@H](CC(=O)N(CCO)Cc2ccccc2)C(=O)N1	-	?	-	-	-	?
CC(C)(C)C(=O)Nc1ccc(/C=C/C(=O)c2ccco2)cc1	-	?	?	23µM	?	?
CCCn1c(SC(C(=O)Nc2cc(C)ccc2OC)c2ccccc2)nc2ccccc2c1=O (stereo not drawn)	-	15µM	-	-	-	18µM
CCCc1nc2ccc(Cl)cn2c1Cc1ccsc1	-	13µM	?	-	-	20.6µM
O=C1N2CCCCC1(Sc1ccccc1)CCC2 (stereo not drawn)	.	-	-	-	.	-
CCN(CC)c1ccc(/C=N/NC(=O)c2c(Cl)cnn2C)c(O)c1	-	5.8µM	?	?	-	3.66µM
CC(=O)N1CCCc2ccc(NS(=O)(=O)c3ccc(C)cc3)cc21	-	26µM	-	-	-	?
N#Cc1ccccc1OCC(=O)Nc1cccc(S(=O)(=O)N2CCCCCC2)c1	-	20.6µM	-	-	-	?
CCC(C)NC(=O)CCNS(=O)(=O)c1ccc(Br)cc1 (stereo not drawn)	-	-	-	-	-	-
OC(c1ccc(Cl)c(Cl)c1)c1ncc(-c2cccc(F)c2)[nH]1 (stereo not drawn)	-	?	?	-	-	?
Cc1ccc(-n2nnnc2-c2cnn(-c3ccc(F)cc3)c2C(F)(F)F)cc1	-	?	-	-	-	13µM
Cc1ccc(-n2c3c(cc(C(=O)O)c2=O)C(=O)CC(C)(C)C3)cc1	-	-	-	-	-	-
CC(Nc1cccc2ccccc12)C(=O)N/N=C/c1ccccn1 (stereo not drawn)	-	20.6µM	14.1µM	7.08µM	?	25.9µM
O=C(NCC(=O)N1CCCCCC1)c1ccc(OC(F)F)cc1	-	-	-	-	-	-
